According to PubChem BioAssay:
Results filed as inconclusive are left out. Calls of active or inactive are those of the source. Unless noted, no rule for the calls is given here.

What was measured:
[1] = biological target: Mitogen-activated protein kinase 7 (Homo sapiens) (UniProt Q13164); experiment: Gal4-ERK5 driven luciferase induction – cell-based, HTS, primary screen (AID 1508626;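 active = luciferase signal above three times the same-plate solvent-only control wells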;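 also: luciferase driven by Gal4-ERK5 fusion binding five Gal4 sites before minimal TATA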); settings: HeLa Gal4-ERK5 transactivation, 18 h, at 5 µM, stronger effect = higher value
Sequence of Mitogen-activated protein kinase 7 (Homo sapiens) (Q13164 whole entry, looked up, the tested form may be a part): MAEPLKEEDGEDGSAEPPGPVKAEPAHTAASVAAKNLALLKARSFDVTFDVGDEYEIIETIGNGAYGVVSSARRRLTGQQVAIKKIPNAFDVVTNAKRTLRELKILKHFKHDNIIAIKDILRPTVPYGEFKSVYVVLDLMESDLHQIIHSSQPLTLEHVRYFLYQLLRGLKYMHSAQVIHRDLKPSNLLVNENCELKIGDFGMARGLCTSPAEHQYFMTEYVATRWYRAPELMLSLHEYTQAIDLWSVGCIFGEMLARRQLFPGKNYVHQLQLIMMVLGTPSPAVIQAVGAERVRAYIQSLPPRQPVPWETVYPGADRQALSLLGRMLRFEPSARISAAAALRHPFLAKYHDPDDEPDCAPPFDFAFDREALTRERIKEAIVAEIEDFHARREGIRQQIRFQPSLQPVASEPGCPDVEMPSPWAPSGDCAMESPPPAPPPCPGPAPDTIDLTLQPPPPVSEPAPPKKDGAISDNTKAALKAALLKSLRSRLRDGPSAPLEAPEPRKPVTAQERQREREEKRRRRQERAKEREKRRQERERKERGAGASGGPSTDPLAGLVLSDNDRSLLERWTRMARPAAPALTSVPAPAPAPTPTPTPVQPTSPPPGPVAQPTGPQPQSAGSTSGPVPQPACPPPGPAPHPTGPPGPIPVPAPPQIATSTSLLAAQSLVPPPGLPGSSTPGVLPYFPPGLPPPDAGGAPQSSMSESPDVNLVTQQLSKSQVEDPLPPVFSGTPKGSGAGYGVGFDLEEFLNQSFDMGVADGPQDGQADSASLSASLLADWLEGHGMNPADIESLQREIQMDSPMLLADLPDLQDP

[2] = viability loss in pontine glioma line – cell-based, SU-DIPG-IV, MIPE4.0, CellTiter-Glo, qHTS, dose response (AID 1347063; cut-off not given, nearly all actives have AC50 up to about 30 µM;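 also: compound exposure lasted 48 hours before the viability readout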); settings: CellTiter-Glo ATP luminescence
[3] = viability loss in pontine glioma line – cell-based, SU-DIPG-XIII, MIPE5.0, CellTiter-Glo, qHTS, dose response (AID 1347064; cut-off not given, nearly all actives have AC50 up to about 23 µM); settings: CellTiter-Glo ATP luminescence
[4] = growth inhibition of DIPG cells – cell-based, MIPE4.0 library, CellTiter-Glo luminescence, qHTS (AID 1347066; cut-off not given, nearly all actives have AC50 up to about 30 µM;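 also: cells exposed to compound for 48 hours before readout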); settings: SU-DIPG-VI viability, CellTiter-Glo ATP luminescence
[5] = JHH-DIPG-1 glioma cell viability, MIPE5.0 library, CellTiter-Glo luminescence, qHTS (AID 1347067; cut-off not given, nearly all actives have AC50 up to about 26 µM;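 also: cells exposed to compound for 48 hours before readout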); settings: JHH-DIPG-1 glioma viability, CellTiter-Glo ATP luminescence
[6] = growth inhibition, single agent or in combination, cell-based, chromothripsis tumors, cisplatin or BGB combos (AID 1671449; in the data active = inhibition above about 80%;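 also: cells exposed for 96 hours; 0% = vehicle DMSO and 100% = killing by high DMSO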); settings: LFS_MB_P medulloblastoma cells
[7] = growth inhibition, single agent and combos, cell-based, chromothripsis tumors, cisplatin or BGB combos (AID 1671450; in the data active = inhibition above about 80%;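 also: cells exposed to compound for four days; 0% = vehicle DMSO and 100% = cell killing by high DMSO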); settings: HDN33 neuroblastoma cells, stronger effect = higher value
[8] = growth inhibition, single agents and combos, ICB984, cell-based, cisplatin or BGB combos, synergistic combos for chromothripsis tumors (AID 1671451); settings: ICB984 medulloblastoma cells, drug combinations, stronger effect = higher value;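 also: cells exposed for 96 hours before readout; 0% = vehicle DMSO and 100% = killing by high DMSO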
[9] = growth inhibition, single agents and combos, HTB85, cell-based, BGB or cisplatin IC20 combos, synergistic combos for chromothripsis tumors (AID 1671453; in the data active = inhibition above about 80%;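 also: cells exposed for 96 hours before readout; 0% = vehicle DMSO and 100% = high DMSO killing control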); settings: HTB85 osteosarcoma cells, drug combinations, stronger effect = higher value
[10] = growth inhibition, MDA-MB-436, cell-based, BGB or cisplatin combos, synergistic combos for chromothripsis tumors (AID 1671458); settings: MDA-MB-436 breast carcinoma growth inhibition, drug combinations, stronger effect = higher value;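 also: cells exposed for 96 hours; 0% = vehicle DMSO and 100% = killing by high DMSO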
[11] = BT084 cell growth, single and combined drugs, ICGC_MB145, cisplatin and BGB IC40 combos (AID 1671461; in the data active = inhibition above about 80%;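 also: cells exposed to drugs for 96 hours; 0% = vehicle DMSO and 100% = high DMSO full killing control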); settings: BT084 medulloblastoma cells, drug combinations, stronger effect = higher value
[12] = RCMB18 cell growth, single agent and combined, cisplatin and BGB IC40 combos (AID 1671462; in the data active = inhibition above about 80%;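 also: cells exposed to compound for four days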); settings: RCMB18 medulloblastoma cells, stronger effect = higher value
[13] = CRL1545 cell growth, single agent and combined, cisplatin and BGB IC20 combos (AID 1671464; in the data active = inhibition above about 80%;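 also: cells exposed to compound for 96 hours before readout; 0% = vehicle DMSO and 100% = high DMSO killing control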); settings: CRL1545 osteosarcoma cells, stronger effect = higher value
[14] = compounds altering circadian rhythm period length – cell-based, LOPAC library, luminescence reporter (AID 2774); settings: circadian reporter cells, at 7 µM, actives lie on both sides;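 also: values are relative to mean of DMSO wells on each plate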
[15] = compounds altering viability of human ES cells (AID 493140); settings: human embryonic stem cell survival screen; stronger effect = higher value;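 also: cells exposed to compounds for four days before counting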
[16] = test system: Hepatitis C virus NS3 helicase; experiment: blockers of NS3h binding to ssDNA – biochemical, fluorescence polarization, LOPAC1280 library, primary screen (AID 687035; in the data active = inhibition above about 37%); settings: Purified HCV NS3 helicase, Cy5-dT15 ssDNA binding fluorescence polarization; stronger effect = higher value; concentration not given here
[17] = compounds altering Cy5-DNA-NS3h complex signal – biochemical, LOPAC1280, artefact control for HCV NS3 helicase inhibitor project (AID 687037); settings: Cy5-DNA-NS3h complex fluorescence interference counterscreen
[18] = blockers of cellular phospholipid synthesis – cell-based, LOPAC library, screen 4, primary screen (AID 1347384); settings: animal cells, phospholipid biosynthesis inhibition screen; at 10 µM
[19] = measured here: with BGB IC20 combination, at 0.5 µM
[20] = measured here: with cisplatin IC20 combination, at 0.5 µM

CCCCCCCCCCOc1cc2c(=O)c(C(=O)OCC)c[nH]c2cc1OCC
luciferase signal [1]: 44 AU (inactive)

Nc1ncn([C@H]2C[C@H](O)[C@@H](CO)O2)c(=O)n1
outcome [2]: inactive
outcome [3]: inactive
outcome [4]: inactive
outcome [5]: inactive
inhibition ([6]; at 0.5 µM, stronger effect = higher value): 6.06% (inactive)
inhibition ([6]; measured here: combination with BGB IC20, at 0.005 µM): -1.4%
inhibition ([6]; measured here: combination with BGB IC40, at 0.005 µM): -3.75%
inhibition ([6]; measured here: combination with BGB IC40, at 0.05 µM): -40.3%
inhibition ([6]; measured here: combination with cisplatin, at 0.5 µM, stronger effect = higher value): 19.6%
inhibition ([6]; measured here: combination with cisplatin, at 5 µM, stronger effect = higher value): 18%
inhibition ([7]; BGB combo, at 5 µM): 50.3%
inhibition ([7]; at 0.5 µM): 24.3% (inactive)
inhibition ([7]; cisplatin combo, at 5 µM): 54.4%
inhibition [7, 19]: 30.2%
inhibition [7, 20]: 11.6%
inhibition ([7]; single agent, at 5 µM): 52.1%
inhibition ([8]; BGB IC20 combo, at 0.005 µM): -3.18%
inhibition ([8]; BGB IC40 combo, at 0.005 µM): -34%
inhibition ([8]; BGB IC40 combo, at 0.05 µM): -19.3%
inhibition ([8]; at 0.5 µM): -18% (inactive)
inhibition ([8]; cisplatin combo, at 0.05 µM): -23.6%
inhibition ([8]; cisplatin combo, at 0.5 µM): -14.1%
inhibition ([8]; cisplatin combo, at 5 µM): -50.9%
inhibition ([8]; measured here: 5 uM single agent, at 5 µM): -6.92%
inhibition ([9]; at 0.5 µM): 3.38% (inactive)
inhibition ([9]; measured here: with BGB IC20, at 0.5 µM): 2.59%
inhibition ([9]; measured here: with BGB IC20, at 5 µM): 19.3%
inhibition ([9]; measured here: with cisplatin IC20, at 0.5 µM): -6.21%
inhibition ([9]; measured here: with cisplatin IC20, at 5 µM): 27.4%
inhibition ([9]; single agent, at 5 µM): 40.2%
inhibition ([10]; at 0.5 µM): 17.4% (inactive)
inhibition ([10]; measured here: BGB combination, at 0.5 µM): 28.5%
inhibition ([10]; measured here: BGB combination, at 5 µM): 26.2%
inhibition ([10]; measured here: cisplatin combination, at 0.5 µM): 6.25%
inhibition ([10]; measured here: cisplatin combination, at 5 µM): 4.64%
inhibition ([11]; at 0.5 µM): -3.99% (inactive)
inhibition ([11]; cisplatin combination, at 0.5 µM): -10.2%
inhibition ([11]; cisplatin combination, at 5 µM): 16.2%
inhibition ([11]; measured here: BGB IC40 combination 0.05 uM, at 0.05 µM): -0.777%
inhibition ([11]; single agent, at 5 µM): -11.6%
inhibition ([12]; at 0.5 µM): -2.53% (inactive)
inhibition ([12]; cisplatin combo, at 5 µM): -31%
inhibition ([12]; measured here: BGB IC40 combination, at 0.05 µM): 7.83%
inhibition ([12]; measured here: combination with cisplatin, at 0.5 µM): -5.57%
inhibition ([12]; single agent, at 5 µM): 7.32%
inhibition ([13]; at 0.5 µM): -20.4% (inactive)
inhibition [13, 19]: -0.059%
inhibition [13, 20]: -32.7%
inhibition ([13]; single agent, at 0.05 µM): -13.4%
inhibition ([13]; single agent, at 5 µM): 5.37%

C[N+](C)(C)CCCCCCCCCC[N+](C)(C)C
period change [14]: 0.03 h (inactive)
survival [15]: 4 (inactive)
inhibition [16]: 2% (inactive)
fluorescence ratio (interference) [17]: 1 (inactive)
outcome [18]: inactive
luciferase signal [1]: 60 AU (inactive)

CC(C)CCCC(C)N (centres undefined)
luciferase signal [1]: 56 AU (inactive)

NC(=O)c1cc[n+](CC2=C(C(=O)[O-])N3C(=O)[C@@H](NC(=O)Cc4cccs4)[C@H]3SC2)cc1
survival [15]: 16 (inactive)
